Holding throughout (assay): log2 ratio of Biotin-Ahx-Ub-VS probe labelling (fragment/DMSO); higher = less target engagement (more negative = stronger competition), active = hit call of the paper (q ≤ 0.05, log2 ratio ≤ -1)
Common to all, as to conditions: compound concentration: 200 uM; treatment time: 3 h

One experiment deals with T1, USP42 (UniProt Q9H9J4).
T1 sequence (whole entry): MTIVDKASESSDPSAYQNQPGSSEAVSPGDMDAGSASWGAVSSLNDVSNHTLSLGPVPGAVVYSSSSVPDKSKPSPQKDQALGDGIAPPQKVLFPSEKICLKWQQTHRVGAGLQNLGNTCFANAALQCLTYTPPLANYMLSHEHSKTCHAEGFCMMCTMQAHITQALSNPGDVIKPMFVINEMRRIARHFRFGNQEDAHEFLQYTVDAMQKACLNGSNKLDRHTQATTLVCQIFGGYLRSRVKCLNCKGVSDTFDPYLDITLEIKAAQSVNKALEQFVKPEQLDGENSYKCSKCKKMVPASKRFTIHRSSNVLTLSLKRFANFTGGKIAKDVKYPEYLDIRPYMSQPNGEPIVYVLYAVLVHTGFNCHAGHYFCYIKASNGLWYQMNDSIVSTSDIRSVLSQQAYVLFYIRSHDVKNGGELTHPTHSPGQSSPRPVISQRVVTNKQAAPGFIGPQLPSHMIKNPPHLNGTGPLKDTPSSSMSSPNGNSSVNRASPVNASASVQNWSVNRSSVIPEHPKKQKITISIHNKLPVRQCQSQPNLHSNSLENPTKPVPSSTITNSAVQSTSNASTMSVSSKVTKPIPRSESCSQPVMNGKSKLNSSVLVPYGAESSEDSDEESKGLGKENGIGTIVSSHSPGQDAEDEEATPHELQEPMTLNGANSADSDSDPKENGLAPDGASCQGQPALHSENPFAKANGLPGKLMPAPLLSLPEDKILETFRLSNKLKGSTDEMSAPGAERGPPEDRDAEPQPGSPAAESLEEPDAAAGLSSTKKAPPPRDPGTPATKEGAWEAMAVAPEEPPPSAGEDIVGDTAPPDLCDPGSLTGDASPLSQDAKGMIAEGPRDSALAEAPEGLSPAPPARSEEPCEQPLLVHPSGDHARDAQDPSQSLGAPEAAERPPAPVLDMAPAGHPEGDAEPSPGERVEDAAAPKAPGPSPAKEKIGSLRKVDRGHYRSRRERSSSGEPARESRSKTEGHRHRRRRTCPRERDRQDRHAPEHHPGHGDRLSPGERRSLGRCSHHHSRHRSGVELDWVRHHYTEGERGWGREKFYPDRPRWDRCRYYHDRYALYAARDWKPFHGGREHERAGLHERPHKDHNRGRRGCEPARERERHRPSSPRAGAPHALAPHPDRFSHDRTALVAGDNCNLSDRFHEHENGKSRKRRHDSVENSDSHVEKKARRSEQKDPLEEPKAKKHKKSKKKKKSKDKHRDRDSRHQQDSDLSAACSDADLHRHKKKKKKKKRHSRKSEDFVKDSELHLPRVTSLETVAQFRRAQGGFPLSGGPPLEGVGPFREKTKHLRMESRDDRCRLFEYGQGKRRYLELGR
Summed up:
(§1)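 Labelled DUBs were enriched with NeutrAvidin, digested with LysC and trypsin, and run by diaPASEF LC-MS/MS. The labelling used Biotin-Ahx-Ub-VS at 0.5 µM final for 1 h on HEK293T lysate (495 µg per sample) previously treated in triplicate with fragment at 200 µM or vehicle for 3 h. Values are average log2 fragment/vehicle ratios by unpaired t-test on global-median-normalised Spectronaut quantities of proteins with ≥2 unique peptides.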

The next experiment addresses USP46 (UniProt P62068). The method in brief: as §1
For a further experiment, the target named is T2, USP47 (UniProt Q96K76).
T2 sequence (whole entry): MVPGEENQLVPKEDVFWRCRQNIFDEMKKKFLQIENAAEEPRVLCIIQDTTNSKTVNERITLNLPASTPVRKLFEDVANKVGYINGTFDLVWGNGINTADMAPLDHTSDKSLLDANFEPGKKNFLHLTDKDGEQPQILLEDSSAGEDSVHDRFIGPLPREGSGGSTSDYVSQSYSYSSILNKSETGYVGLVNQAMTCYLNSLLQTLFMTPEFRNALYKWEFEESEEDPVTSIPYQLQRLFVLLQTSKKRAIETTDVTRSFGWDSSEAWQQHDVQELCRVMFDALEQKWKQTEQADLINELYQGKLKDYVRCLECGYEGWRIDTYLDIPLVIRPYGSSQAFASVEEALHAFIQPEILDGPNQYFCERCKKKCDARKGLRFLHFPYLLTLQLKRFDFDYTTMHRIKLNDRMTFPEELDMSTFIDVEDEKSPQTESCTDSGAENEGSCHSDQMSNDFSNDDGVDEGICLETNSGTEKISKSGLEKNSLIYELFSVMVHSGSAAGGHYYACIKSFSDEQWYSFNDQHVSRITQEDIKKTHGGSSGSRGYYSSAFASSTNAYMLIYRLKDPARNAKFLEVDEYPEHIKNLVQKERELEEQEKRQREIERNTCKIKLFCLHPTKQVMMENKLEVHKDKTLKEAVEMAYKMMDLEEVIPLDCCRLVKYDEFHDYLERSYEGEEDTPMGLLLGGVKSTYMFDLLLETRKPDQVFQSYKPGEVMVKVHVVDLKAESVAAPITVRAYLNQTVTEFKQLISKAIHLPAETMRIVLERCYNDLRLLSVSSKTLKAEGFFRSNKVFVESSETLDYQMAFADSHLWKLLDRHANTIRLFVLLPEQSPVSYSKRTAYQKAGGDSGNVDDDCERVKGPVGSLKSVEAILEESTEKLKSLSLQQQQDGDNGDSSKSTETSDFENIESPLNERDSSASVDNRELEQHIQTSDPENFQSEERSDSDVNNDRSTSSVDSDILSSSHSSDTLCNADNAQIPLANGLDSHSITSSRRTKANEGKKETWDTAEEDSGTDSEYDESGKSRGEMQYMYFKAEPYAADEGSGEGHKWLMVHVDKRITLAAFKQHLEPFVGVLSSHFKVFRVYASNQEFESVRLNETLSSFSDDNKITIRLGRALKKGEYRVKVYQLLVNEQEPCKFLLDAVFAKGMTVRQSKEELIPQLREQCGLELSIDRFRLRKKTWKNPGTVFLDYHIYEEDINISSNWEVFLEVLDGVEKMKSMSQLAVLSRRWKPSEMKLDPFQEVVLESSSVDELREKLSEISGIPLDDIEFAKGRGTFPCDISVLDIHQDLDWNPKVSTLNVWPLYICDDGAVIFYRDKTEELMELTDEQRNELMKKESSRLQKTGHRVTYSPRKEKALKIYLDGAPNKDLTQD
The method in brief: as §1

Another experiment addresses T3, USP48 (UniProt Q86UV5).
T3 sequence (whole entry): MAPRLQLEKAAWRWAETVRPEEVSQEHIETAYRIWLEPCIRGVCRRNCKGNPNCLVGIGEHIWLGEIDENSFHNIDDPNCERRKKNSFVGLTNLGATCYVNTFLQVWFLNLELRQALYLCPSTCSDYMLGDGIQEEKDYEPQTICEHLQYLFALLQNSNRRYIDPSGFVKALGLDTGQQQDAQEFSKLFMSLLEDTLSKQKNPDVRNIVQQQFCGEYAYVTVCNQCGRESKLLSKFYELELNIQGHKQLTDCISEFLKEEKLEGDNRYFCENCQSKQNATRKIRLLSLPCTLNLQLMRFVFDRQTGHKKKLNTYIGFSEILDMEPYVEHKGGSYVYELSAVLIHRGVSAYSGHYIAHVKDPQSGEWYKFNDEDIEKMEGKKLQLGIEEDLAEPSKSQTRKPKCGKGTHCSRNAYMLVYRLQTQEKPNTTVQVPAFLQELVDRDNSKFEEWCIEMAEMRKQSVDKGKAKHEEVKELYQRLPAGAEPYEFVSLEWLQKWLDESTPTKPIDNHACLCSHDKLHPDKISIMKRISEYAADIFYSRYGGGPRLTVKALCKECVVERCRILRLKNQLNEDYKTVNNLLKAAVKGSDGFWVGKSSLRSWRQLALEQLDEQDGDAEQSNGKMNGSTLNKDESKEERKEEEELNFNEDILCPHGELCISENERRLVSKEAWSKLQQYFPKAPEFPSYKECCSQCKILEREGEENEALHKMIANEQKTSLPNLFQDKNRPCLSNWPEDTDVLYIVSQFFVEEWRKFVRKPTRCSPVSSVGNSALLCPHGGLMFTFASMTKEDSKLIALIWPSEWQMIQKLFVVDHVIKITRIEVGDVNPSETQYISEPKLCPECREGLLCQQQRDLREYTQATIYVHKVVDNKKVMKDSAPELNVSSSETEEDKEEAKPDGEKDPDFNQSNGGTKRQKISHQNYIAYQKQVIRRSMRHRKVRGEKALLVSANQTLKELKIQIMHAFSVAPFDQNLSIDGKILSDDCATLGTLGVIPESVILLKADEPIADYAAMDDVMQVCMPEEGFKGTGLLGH
The method in brief: as §1

The target of another experiment is T4, USP5 (UniProt P45974).
T4 sequence (whole entry): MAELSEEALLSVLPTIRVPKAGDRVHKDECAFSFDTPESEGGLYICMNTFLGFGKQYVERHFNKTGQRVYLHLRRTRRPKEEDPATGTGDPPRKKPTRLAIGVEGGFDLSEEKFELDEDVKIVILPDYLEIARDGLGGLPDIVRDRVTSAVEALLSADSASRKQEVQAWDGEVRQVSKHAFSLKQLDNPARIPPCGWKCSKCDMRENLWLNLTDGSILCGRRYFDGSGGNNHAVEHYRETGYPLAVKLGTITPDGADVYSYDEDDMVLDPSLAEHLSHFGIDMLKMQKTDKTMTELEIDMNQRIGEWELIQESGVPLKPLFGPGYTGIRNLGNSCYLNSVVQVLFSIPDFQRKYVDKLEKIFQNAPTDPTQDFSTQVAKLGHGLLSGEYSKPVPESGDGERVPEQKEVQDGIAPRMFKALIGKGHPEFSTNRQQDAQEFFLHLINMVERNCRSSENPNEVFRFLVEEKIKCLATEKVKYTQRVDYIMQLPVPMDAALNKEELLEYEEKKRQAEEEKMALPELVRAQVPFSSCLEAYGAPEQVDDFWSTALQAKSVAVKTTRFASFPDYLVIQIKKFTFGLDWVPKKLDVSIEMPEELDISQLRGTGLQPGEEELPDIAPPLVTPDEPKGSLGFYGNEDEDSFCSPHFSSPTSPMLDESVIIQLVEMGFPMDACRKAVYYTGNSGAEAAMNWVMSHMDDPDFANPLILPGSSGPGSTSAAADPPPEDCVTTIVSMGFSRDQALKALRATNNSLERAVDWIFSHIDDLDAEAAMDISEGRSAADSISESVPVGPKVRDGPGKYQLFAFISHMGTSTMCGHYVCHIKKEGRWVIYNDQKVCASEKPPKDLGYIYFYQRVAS
The method in brief: as §1

A further experiment concerns the target USP54 (UniProt Q70EL1). Summed up: as §1
For another experiment, the target named is USP7 (UniProt Q93009). Summed up:
as §1

The target of the next experiment is T5, USP8 (UniProt P40818).
T5 sequence (whole entry): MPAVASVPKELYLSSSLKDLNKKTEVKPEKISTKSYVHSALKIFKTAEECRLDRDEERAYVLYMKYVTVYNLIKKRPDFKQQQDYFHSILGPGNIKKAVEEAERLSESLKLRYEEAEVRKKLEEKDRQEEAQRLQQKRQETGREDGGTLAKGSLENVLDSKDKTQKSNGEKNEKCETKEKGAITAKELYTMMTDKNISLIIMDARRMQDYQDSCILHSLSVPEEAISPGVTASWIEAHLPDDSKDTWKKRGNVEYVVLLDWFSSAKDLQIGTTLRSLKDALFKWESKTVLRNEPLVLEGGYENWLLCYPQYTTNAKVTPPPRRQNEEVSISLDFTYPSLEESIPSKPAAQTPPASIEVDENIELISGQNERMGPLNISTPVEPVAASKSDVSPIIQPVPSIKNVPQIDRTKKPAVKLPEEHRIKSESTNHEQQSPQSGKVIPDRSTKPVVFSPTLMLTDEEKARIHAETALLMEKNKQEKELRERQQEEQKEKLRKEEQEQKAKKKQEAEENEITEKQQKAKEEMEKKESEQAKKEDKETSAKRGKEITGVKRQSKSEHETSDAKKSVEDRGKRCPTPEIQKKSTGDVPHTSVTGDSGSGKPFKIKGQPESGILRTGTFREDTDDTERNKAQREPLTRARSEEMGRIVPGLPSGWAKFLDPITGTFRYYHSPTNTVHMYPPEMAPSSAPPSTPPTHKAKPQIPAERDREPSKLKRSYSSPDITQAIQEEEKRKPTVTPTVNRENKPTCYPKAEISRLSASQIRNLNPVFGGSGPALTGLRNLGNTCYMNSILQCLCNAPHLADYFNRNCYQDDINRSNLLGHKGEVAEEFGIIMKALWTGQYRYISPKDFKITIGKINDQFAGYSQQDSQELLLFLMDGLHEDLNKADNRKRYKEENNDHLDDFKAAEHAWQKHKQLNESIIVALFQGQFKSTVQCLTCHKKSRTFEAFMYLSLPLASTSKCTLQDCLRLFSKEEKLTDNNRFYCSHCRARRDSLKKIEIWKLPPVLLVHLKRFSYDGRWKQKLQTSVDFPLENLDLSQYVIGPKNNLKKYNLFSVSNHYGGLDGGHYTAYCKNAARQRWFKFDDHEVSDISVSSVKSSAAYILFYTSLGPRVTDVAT
The method in brief:
as §1

The next experiment concerns the target USP9X (UniProt Q93008). The method in brief: as §1
A further experiment concerns the target UniProt O00487. Summed up: as §1

Experimental findings from the supplement of paper PMC11732987, “Enantioselective OTUD7B fragment discovery through chemoproteomics screening and high-throughput optimisation” (Communications Chemistry, 2025) are described below.

A number with no mark means an inactive call.

Sequence of USP46 (P62068 whole entry): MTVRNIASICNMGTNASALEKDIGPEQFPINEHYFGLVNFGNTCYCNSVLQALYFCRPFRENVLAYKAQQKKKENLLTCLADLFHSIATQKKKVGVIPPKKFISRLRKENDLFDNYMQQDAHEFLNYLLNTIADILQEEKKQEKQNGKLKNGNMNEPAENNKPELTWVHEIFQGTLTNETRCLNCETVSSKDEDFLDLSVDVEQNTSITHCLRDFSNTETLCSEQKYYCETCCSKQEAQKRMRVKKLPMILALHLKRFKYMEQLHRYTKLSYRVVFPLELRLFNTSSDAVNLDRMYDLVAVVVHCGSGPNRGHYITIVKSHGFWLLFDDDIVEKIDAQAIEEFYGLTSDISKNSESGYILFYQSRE
Sequence of UniProt O00487 (O00487 whole entry): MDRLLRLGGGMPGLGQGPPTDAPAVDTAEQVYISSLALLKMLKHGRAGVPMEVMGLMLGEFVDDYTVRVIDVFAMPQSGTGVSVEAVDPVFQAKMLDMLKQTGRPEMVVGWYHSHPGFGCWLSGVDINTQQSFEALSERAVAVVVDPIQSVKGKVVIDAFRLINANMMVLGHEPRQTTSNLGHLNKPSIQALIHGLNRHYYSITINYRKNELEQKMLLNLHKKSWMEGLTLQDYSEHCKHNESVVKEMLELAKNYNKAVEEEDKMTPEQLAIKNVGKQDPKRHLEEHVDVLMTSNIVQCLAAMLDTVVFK
Sequence of USP54 (Q70EL1 whole entry): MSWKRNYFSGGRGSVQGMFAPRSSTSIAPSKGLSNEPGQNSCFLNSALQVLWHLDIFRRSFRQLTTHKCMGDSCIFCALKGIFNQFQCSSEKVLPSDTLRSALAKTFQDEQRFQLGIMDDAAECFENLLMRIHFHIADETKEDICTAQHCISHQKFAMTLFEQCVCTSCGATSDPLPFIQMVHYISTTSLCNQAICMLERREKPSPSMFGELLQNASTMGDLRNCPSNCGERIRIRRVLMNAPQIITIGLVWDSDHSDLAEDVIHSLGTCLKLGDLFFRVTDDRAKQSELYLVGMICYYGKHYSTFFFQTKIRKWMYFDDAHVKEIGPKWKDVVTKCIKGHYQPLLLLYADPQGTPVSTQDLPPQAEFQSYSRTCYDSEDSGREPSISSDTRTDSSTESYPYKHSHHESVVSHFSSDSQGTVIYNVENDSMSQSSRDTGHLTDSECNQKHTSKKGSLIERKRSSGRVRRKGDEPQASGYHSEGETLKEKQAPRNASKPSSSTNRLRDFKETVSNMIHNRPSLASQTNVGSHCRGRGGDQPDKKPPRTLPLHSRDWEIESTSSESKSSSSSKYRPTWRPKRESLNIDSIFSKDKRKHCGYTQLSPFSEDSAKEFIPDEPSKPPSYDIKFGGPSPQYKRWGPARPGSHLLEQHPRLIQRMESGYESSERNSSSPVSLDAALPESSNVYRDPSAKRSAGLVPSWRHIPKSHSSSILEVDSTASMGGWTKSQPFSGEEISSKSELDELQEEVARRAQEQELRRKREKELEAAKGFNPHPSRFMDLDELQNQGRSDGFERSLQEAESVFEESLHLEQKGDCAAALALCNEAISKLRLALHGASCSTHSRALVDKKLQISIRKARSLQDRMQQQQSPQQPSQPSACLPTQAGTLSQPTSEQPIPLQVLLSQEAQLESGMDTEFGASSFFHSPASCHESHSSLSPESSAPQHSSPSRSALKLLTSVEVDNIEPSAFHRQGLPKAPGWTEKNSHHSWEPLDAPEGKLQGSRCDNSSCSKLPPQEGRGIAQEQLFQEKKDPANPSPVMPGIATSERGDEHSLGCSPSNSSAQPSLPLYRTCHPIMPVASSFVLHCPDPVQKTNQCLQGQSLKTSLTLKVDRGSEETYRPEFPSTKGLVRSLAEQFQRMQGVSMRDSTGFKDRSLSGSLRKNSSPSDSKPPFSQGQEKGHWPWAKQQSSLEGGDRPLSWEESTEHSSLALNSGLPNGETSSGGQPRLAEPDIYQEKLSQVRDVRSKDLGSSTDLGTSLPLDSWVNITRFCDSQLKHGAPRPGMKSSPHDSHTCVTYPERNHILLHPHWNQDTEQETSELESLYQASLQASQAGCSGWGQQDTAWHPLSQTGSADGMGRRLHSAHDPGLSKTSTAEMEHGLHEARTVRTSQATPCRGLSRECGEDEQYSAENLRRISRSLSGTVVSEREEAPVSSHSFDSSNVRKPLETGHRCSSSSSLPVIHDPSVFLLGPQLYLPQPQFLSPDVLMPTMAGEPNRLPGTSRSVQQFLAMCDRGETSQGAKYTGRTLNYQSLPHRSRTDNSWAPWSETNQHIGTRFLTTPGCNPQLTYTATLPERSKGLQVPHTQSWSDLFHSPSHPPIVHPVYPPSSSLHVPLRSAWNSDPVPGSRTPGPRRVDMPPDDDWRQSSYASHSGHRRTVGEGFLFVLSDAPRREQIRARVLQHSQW
Sequence of USP9X (Q93008 whole entry): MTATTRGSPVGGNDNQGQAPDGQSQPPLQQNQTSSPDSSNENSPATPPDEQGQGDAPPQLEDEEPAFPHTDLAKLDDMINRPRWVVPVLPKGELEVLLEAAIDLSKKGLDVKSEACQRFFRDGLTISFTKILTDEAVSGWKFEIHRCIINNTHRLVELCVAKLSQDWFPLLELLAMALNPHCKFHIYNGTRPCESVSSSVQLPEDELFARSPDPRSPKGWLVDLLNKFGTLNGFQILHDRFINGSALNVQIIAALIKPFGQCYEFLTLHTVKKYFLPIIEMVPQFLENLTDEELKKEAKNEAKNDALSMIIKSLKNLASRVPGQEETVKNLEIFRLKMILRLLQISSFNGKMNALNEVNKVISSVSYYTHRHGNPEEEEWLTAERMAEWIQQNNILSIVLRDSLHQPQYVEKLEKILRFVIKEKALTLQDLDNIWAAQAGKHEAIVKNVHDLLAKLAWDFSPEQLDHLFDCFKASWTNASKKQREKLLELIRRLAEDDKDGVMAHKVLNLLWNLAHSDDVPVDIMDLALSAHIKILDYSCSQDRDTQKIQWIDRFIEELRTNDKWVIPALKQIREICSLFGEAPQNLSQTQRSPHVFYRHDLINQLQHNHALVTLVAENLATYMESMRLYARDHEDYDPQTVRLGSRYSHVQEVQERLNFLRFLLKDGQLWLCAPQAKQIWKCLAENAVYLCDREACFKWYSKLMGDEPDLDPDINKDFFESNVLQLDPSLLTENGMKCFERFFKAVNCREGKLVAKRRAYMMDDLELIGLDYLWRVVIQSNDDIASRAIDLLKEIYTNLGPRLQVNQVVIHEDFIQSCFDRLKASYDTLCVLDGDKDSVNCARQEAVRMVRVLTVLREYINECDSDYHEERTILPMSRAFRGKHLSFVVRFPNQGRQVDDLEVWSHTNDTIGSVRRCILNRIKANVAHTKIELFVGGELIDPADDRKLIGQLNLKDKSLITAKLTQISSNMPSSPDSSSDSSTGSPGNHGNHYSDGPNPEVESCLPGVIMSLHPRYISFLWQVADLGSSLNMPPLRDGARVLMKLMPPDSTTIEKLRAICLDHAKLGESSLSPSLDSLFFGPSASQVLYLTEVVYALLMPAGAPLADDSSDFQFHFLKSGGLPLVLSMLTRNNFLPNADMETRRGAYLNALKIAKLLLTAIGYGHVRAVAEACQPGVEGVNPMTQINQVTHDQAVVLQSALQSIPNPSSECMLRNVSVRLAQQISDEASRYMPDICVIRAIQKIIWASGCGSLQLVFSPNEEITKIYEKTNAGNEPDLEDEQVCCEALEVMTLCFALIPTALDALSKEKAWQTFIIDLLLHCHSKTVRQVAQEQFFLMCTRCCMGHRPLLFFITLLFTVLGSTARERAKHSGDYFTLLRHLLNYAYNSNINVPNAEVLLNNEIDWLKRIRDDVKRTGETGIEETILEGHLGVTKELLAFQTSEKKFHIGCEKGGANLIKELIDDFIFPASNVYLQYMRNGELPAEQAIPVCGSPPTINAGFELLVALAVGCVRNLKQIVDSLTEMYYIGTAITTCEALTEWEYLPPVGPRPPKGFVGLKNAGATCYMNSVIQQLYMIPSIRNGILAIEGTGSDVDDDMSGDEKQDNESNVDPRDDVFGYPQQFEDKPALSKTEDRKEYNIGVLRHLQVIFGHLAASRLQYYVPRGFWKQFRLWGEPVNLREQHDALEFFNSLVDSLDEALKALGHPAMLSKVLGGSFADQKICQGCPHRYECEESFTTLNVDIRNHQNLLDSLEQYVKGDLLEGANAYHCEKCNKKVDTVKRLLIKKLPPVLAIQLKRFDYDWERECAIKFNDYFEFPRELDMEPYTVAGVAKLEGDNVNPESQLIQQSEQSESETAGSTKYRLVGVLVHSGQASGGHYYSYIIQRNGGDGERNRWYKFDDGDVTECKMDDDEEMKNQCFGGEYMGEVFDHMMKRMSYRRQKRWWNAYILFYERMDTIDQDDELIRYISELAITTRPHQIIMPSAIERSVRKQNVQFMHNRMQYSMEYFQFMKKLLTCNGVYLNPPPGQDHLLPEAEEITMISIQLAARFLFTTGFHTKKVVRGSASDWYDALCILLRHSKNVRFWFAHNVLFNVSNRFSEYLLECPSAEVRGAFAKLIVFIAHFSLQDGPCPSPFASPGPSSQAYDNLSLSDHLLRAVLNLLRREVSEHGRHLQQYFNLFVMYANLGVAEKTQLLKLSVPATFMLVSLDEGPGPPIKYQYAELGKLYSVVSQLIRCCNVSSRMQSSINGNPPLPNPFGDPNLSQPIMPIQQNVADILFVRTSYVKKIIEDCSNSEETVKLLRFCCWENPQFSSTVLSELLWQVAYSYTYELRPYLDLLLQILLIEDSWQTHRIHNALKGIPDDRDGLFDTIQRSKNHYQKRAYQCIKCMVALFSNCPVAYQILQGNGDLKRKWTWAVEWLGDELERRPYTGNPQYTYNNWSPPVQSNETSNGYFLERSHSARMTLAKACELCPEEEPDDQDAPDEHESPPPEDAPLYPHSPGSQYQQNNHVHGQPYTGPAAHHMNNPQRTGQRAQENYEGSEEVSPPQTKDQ

On to `Cc1noc(C)c1CNC(=O)CCl`, for which the “log2 ratio of Biotin-Ahx-Ub-VS probe labelling” value with USP42 was 0.262; with USP46, -0.347; with USP47, 0.0132; in the experiment with USP48, -0.547; with USP5, -0.403; with USP54, 1.07. Besides, the “log2 ratio of Biotin-Ahx-Ub-VS probe labelling” value in the experiment with USP7 was -0.406; with USP8, -1.2 (active); with USP9X it was -0.717; in the experiment with UniProt O00487, -0.395.
